miR-21 reporter – qHTS Assay for Modulators of miRNAs and/orActivators of miR-21 | HeLa miR-21 FLuc reporter, luciferase, 48 h | Potency, µM (titrated, usually from 38.3 µM), usual class: activators | 340,000 tested, under 10 active | AID 2288, 2010;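 further: miR-21 action dims this reporter so a rising signal means less miR-21 action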
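HeLa cells stably expressing CMV-driven firefly luciferase with a downstream miR-21 binding sequence, endogenously expressing miR-21, were treated with titrations (up to about 40uM final) for 48 hours at 37 degree Celsius. Luciferase luminescence was read after lysis.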
uPA surface inh – qHTS for Inhibitors of Cell Surface uPA Generation | cell surface uPA generation assay, qHTS | Potency, µM (highest dose often 38.3 µM), usual class: inhibitors | 330,000 tested, 0.31% active; active means well fitted inhibition curve with a large enough effect; inconclusive means small, poorly fitted or top-dose-only effect; inactive means no such curve, though single readings can be large or run the other way; tested in mouse RAW 264.7 cells; further: nearly all actives have a fitted effect of over 55% in size
TDP1 block – qHTS Assay for Inhibitors of Tyrosyl-DNA Phosphodiesterase (TDP1); Tyrosyl-DNA phosphodiesterase 1 (Homo sapiens), Q9NUW8; recombinant TDP1, AlphaScreen DNA substrate cleavage; Potency, µM (doses to about 130 µM), most hits filed as inhibitors; 350,000 tested, 0.28% active; AID 485290, 2010; further: nearly all actives have a fitted effect of over 40% in size
Target sequence (Q9NUW8 whole entry, looked up): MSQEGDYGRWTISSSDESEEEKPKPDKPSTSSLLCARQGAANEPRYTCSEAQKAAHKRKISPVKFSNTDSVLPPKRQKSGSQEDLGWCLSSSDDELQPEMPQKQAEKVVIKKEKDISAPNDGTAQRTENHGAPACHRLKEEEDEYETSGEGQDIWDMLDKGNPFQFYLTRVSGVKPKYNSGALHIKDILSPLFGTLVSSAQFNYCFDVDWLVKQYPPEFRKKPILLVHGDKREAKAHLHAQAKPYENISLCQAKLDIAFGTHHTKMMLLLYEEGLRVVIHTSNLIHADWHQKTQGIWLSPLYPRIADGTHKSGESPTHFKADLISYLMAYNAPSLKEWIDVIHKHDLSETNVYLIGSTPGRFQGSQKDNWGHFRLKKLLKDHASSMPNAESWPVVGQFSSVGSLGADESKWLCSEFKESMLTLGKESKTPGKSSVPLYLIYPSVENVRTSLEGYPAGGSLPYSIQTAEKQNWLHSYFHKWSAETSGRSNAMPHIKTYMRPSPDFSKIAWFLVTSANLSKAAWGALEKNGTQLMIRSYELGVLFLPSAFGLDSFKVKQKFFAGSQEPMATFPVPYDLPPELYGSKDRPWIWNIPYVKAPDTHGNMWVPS
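Steps: enzyme plus compound, 15 min RT; add biotin/phosphotyrosine-FITC oligonucleotide (15 nM final), react 5 min; add donor/acceptor beads (10 ug/ml final), 10 min; read AlphaScreen. Tdp1 at 1 nM final.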
TDP1 cell CPT – qHTS for Inhibitors of human tyrosyl-DNA phosphodiesterase 1 (TDP1): qHTS in cells in presence of CPT. chicken DT40 Tdp1-/-;hTDP1 cells + 20 nM CPT, ATP luminescence, 48 h. Potency, µM (top dose mostly 46.2 µM), actives largely listed as inhibitors. 420,000 tested, 12% active. AID 686979, 2013; further: nearly all actives have a fitted effect of over 55% in size
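Cell growth measured by CellTiter-Glo luminescence after a minimum 48 h, 37 C compound exposure with 20 nM CPT in Tdp1-knockout DT40 cells stably expressing hTDP1, seeded 400/well; qHTS titration format.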
TDP1 cell noCPT – qHTS for Inhibitors of human tyrosyl-DNA phosphodiesterase 1 (TDP1): qHTS in cells in absence of CPT. DT40 Tdp1-/- hTDP1 cells, no CPT, ATP luminescence, 48 h. Potency, µM (series often up to 46.2 µM), usual class: inhibitors. 420,000 tested, 15% active; further: nearly all actives have a fitted effect of over 55% in size
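Readout: luminescence from CellTiter-Glo after 30 min in the dark at RT. Cells: DT40 Tdp1-/- with stable hTDP1, 400/well. Exposure: compounds alone, ≥48 hr, 37 °C.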
Hits are given with their value; [ ] = another dose, or the depositor's remark. Hits are enriched below; roughly 16% of the tested compounds scored in any of these assays. Unless noted, the call rests on the fitted dose curve; in most records, active means well fitted curve in the direction sought with a large enough effect; inconclusive means small, poorly fitted or top-dose-only effect, or another doubt; inactive means no such curve, though single readings can be large; an effect the other way counts as inactive or inconclusive.

`O=C(CCn1c(=O)c2cccn2c2cccnc21)NCc1cccc(Cl)c1` gave miR-21 reporter inactive, uPA surface inh inactive, TDP1 block inactive, TDP1 cell CPT inconclusive and TDP1 cell noCPT inactive.
O=C(/C=C/c1ccco1)Nc1cccc2cccnc12 was read as miR-21 reporter inactive, uPA surface inh inactive, TDP1 block 20µM, TDP1 cell CPT inactive and TDP1 cell noCPT inactive.
Screening O=c1[nH]cnc2[nH]cc(CN3CCCCC3)c12 returned TDP1 cell CPT inactive and TDP1 cell noCPT inactive.
For CC1CCN(c2nc(-c3cccnc3)nc3scc(-c4ccccc4)c23)CC1 the results were miR-21 reporter inactive, uPA surface inh inactive, TDP1 block inactive, TDP1 cell CPT inconclusive and TDP1 cell noCPT inactive.
Screening CCOC1CCCc2oc(-c3ccc(OC)cc3)c(C(=O)NCCCCO)c21 (stereo unspecified) returned TDP1 cell CPT inactive and TDP1 cell noCPT inactive.
CCN(CC(=O)NCc1ccc(Cl)cc1)S(=O)(=O)c1ccc(F)cc1 was read as miR-21 reporter inactive, uPA surface inh inactive, TDP1 cell CPT inconclusive and TDP1 cell noCPT inactive.
Screening CC(=O)N1CCC2(CCCN(Cc3nccs3)C2)CC1 returned TDP1 cell CPT inactive and TDP1 cell noCPT inactive.
For CCCC(=O)NC(c1ccccc1Cl)c1c(O)ccc2ccccc12 (stereo unspecified) the results were miR-21 reporter inactive, uPA surface inh inactive, TDP1 block inactive, TDP1 cell CPT inconclusive and TDP1 cell noCPT inconclusive.
`COc1ccccc1OCCCCN1CCC(C)CC1` gave miR-21 reporter inactive, uPA surface inh inactive, TDP1 cell CPT inactive and TDP1 cell noCPT inactive.
For COC(=O)[C@H]1C[C@H](OC(=O)Nc2c(C)noc2C)[C@@]2(O)CN(S(=O)(=O)c3ccc(C)cc3)CC2[C@H]1C(=O)OC (stereo partly specified) the results were TDP1 cell CPT inactive and TDP1 cell noCPT inconclusive.
For CCN(CC(=O)Nc1ccc(NC(C)=O)cc1)C(=O)c1cc2c(s1)CCCC2 the results were uPA surface inh inactive, TDP1 block inactive, TDP1 cell CPT inactive and TDP1 cell noCPT inactive.
CCOC(=O)c1scc(-c2ccccc2)c1S(=O)(=O)Nc1cc(OC)cc(OC)c1 was read as miR-21 reporter inactive, TDP1 block inactive, TDP1 cell CPT inconclusive and TDP1 cell noCPT inconclusive.
`Cc1cc(C(=O)c2ccc(Cl)cc2)c(NC(=O)CCl)s1` gave miR-21 reporter inactive, uPA surface inh inactive, TDP1 block inactive, TDP1 cell CPT 8.2µM and TDP1 cell noCPT 7.31µM.
Screening COc1cccc(N2CC(NS(=O)(=O)c3cccnc3)CC2=O)c1 (stereo unspecified) returned uPA surface inh inactive, TDP1 cell CPT inactive and TDP1 cell noCPT inactive.
For CC(C)Nc1nc(NCCN2CCNC2=O)c2sccc2n1 the results were TDP1 cell CPT inactive and TDP1 cell noCPT inactive.
For COc1ccccc1CNC(=O)CCCn1c(=O)c2ccccc2n(Cc2ccccc2F)c1=O the results were miR-21 reporter inactive, TDP1 block inactive, TDP1 cell CPT 9.2µM and TDP1 cell noCPT 7.3µM.
For Cc1ccc(CN2CCN(Cc3cccc(OCCO)c3)CC2CCO)o1 (stereo unspecified) the results were miR-21 reporter inactive, uPA surface inh inactive, TDP1 block inactive, TDP1 cell CPT inactive and TDP1 cell noCPT inactive.
Screening Cc1ccc(NC(=O)N2CC=C(c3c[nH]c4ccccc34)CC2)cc1Cl returned miR-21 reporter inactive, TDP1 block inactive, TDP1 cell CPT 18µM and TDP1 cell noCPT 10µM.
Screening c1ccc2c(c1)Nc1cc3ccccc3cc1S2 returned miR-21 reporter inactive, uPA surface inh inactive, TDP1 block inactive, TDP1 cell CPT inactive and TDP1 cell noCPT inactive.
Screening O=C(CN1C(=O)/C(=C\c2cccc(Br)c2)Oc2ccccc21)NCCCN1CCOCC1 returned miR-21 reporter inactive, uPA surface inh inactive, TDP1 block inactive, TDP1 cell CPT inconclusive and TDP1 cell noCPT 18µM.
COc1ccc(C(C(=O)NC2CCCC2)N(C(=O)c2snc(C(N)=O)c2N)c2ccccc2OC)cc1OC (stereo unspecified) was read as miR-21 reporter inactive, uPA surface inh inactive, TDP1 cell CPT inactive and TDP1 cell noCPT inactive.
For COc1ccc(-c2cc(C(=O)N/N=C(\C)c3cccnc3)c3ccccc3n2)c(OC)c1 the results were miR-21 reporter inactive, uPA surface inh inconclusive, TDP1 block inactive, TDP1 cell CPT 10µM and TDP1 cell noCPT 13µM.
For Cc1ccc2c(c1)c(=O)c1ccccc1n2CCCC(=O)Nc1cc(Cl)ccc1C the results were miR-21 reporter inactive, TDP1 block inactive[12.3 µM], TDP1 cell CPT inconclusive and TDP1 cell noCPT 16.4µM.
For CCCCn1c(N)c(N(CCOC)C(=O)CSc2nc3ccc(C)cc3[nH]2)c(=O)[nH]c1=O the results were miR-21 reporter inactive, uPA surface inh inactive, TDP1 block inactive, TDP1 cell CPT inactive and TDP1 cell noCPT inactive.
`O=S(=O)(c1ccc(Cl)cc1)N1CCc2ccccc21` gave miR-21 reporter inactive, uPA surface inh inactive, TDP1 cell CPT inconclusive and TDP1 cell noCPT 15µM.
`CN(Cc1ccc(Cl)cc1Cl)C(=O)c1cccc(S(=O)(=O)NCc2ccccc2)c1` gave uPA surface inh inactive, TDP1 cell CPT inconclusive and TDP1 cell noCPT inconclusive.
CCc1nc2ccccc2c(C(=O)OCC(=O)Nc2cccc(S(=O)(=O)N3CCOCC3)c2)c1C was read as miR-21 reporter inactive, TDP1 block inactive, TDP1 cell CPT 16µM and TDP1 cell noCPT 18µM.
For CN(C)C(CNC(=O)c1cccc(S(=O)(=O)N2CCN(c3ccc(F)cc3)CC2)c1)c1ccccc1 (stereo unspecified) the results were uPA surface inh inactive, TDP1 cell CPT 15µM and TDP1 cell noCPT 9.2µM.
Screening CSC1=NC(C)(C)C=C(/C=C/c2ccc(Cl)cc2)N1 returned miR-21 reporter inactive, uPA surface inh inactive, TDP1 block inactive, TDP1 cell CPT 21µM and TDP1 cell noCPT 16µM.
Screening O=C(c1ccccc1)c1ccc(-n2ccnc2)c([N+](=O)[O-])c1 returned miR-21 reporter inactive, uPA surface inh inactive, TDP1 block inactive, TDP1 cell CPT inactive and TDP1 cell noCPT 20.6µM.
Screening COc1ccc(N2C(=O)c3ccccc3NC(=O)C2C(=O)Nc2ccc3c(c2)OCCO3)cc1 (stereo unspecified) returned TDP1 cell CPT inconclusive and TDP1 cell noCPT inactive.
COC(=O)c1scc(-c2ccc(C)cc2)c1S(=O)(=O)N1CCN(c2ccccc2)CC1 was read as miR-21 reporter inactive, TDP1 block inactive, TDP1 cell CPT 11.6µM and TDP1 cell noCPT 9.2µM.
